Inconclusive results are not listed. Entries that show only a call come without a potency. The source made the active and inactive calls. The call rests on the fitted dose curve; in most records, active means well fitted inhibition curve with a large enough effect; inconclusive means small, poorly fitted or top-dose-only effect; inactive means no such curve, though single readings can be large or run the other way.
Potency means the concentration at half of the fitted maximal effect.

The experiment deals with Tumor susceptibility gene 101 protein (Homo sapiens) (UniProt Q99816). The experiment is described as follows: qHTS Assay for Iinhibitors of HIV-1 Budding by Blocking the Interaction of PTAP/TSG101: Hit Validation in TR assay. Particulars: Tsg101 binding domain + Texas Red-labeled PTAP peptide, fluorescence polarization, 20 min; series mostly up to 57.5 µM. Summed up: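 Fluorescence polarization: Tsg101 binding domain (10 uM final) with Texas Red-labelled PTAP peptide (50 nM final) in HEPES pH 7.5, 0.15 M NaCl, Tween 20, EDTA, TCEP; 20 min binding at room temperature after compound addition.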
Sequence of Tumor susceptibility gene 101 protein (Homo sapiens) (Q99816 whole entry, looked up, the tested form may be a part): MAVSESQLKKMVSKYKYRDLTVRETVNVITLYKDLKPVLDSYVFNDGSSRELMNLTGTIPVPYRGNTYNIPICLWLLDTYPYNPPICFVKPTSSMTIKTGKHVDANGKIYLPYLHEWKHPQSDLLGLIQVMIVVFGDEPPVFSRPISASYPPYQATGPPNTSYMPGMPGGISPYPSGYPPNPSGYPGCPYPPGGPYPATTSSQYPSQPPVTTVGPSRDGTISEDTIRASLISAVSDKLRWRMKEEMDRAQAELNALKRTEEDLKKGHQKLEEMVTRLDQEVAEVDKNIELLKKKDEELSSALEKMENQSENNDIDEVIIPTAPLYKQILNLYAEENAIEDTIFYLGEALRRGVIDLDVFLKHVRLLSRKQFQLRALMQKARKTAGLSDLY
(In general: Quantitative high-throughput screening tests each substance at several concentrations.)
For the compound `COc1ccccc1Nc1nc2ccc(C)cc2cc1C#N`, the Potency entry is “inactive”.

As for `O=S(=O)(Nc1nc2n(n1)C(c1ccccc1)C=C(c1ccc(Cl)cc1)N2)c1ccccc1` (centres undefined), the Potency result was “inactive”.

For the compound `CCc1c(C)sc(NC(=O)c2ccccc2[N+](=O)[O-])c1C(N)=O`, the Potency entry is “inactive”.

Regarding `O=C(O)[C@@H]1[C@H]2C[C@H]3c4[nH]c5ccccc5c4CCN3C[C@@H]2CC[C@@H]1O`, the Potency was 13 µM (active).

For `CN1c2ccc(C=O)c3c(C=O)ccc(c23)N(C)C1(C)C`, the Potency result is “inactive”.

With `CCCCNc1ccc2c3c(cccc13)C(=O)N(CCCC)C2=O`, the Potency result was “inactive”.

As to `COCCN(CCOC)Cc1c(O)ccc2c1O/C(=C\c1ccco1)C2=O`, the Potency entry was “inactive”.

`COC(CNC(=O)c1ccc2c3c(onc13)-c1ccccc1C2=O)OC`: the Potency entry is “inactive”.

As for `Cc1oc2cc(O)ccc2c(=O)c1-c1nncn1-c1ccccc1`, the Potency entry was “inactive”.

For the compound `C1=C(c2ccc(-c3ccccc3)cc2)Nc2ncnn2C1c1ccco1` (centres undefined), the Potency result was “inactive”.

As for `CCOc1ccc(NC(=O)c2ccc3c(c2)CCN3S(C)(=O)=O)cc1`, the Potency entry was “inactive”.

`NC(=O)c1ccccc1NCC(=O)c1ccc(F)cc1`: the Potency entry is “inactive”.

In the case of `COc1ccc(/C=C2/N=C(c3cccs3)OC2=O)cc1OC(C)C`, the Potency result was “inactive”.

Regarding `CCN(CC)c1ccc(/C=C(\C#N)C(=O)NCc2ccccc2)cc1`, the Potency entry was “inactive”.

Take `N=C1CCC(=N)c2c1c(O)c1ccccc1c2O`: the Potency entry was “inactive”.

With `O=C(OCCN1C(=O)c2cccc3c(N4CCOCC4)ccc(c23)C1=O)c1ccc(Cl)cc1Cl`, the Potency result was “inactive”.

As to `Cc1cc(Br)ccc1NC(=O)c1sc2nc3n(c(=O)c2c1C)CCCC3`, the Potency result was “inactive”.

In the case of `Cc1c2ccccc2nc2c(F)c(NC(C)C)c(F)c(F)c12`, the Potency result is “inactive”.

As to `CCCCNc1c2c3c(cccc3n(C)c1=O)C(=O)c1ccccc1-2`, the Potency result is “inactive”.

`N#Cc1cccc(NC(=O)CSc2ccc3c4c(cccc24)C(=O)c2ccccc2-3)c1`: the Potency entry was “inactive”.

Consider `O=c1[nH]nc(-c2ccc(F)cc2)cc1Cc1ccc(F)cc1`, for which the Potency result is “inactive”.

With `CCCNc1c(F)c(F)c2c(C)c3ccccc3nc2c1F`, the Potency entry is “inactive”.

Regarding `Cc1ccc(N=Cc2c(O)n(-c3nccs3)c(=O)c3ccccc23)c(C)c1`, the Potency entry is “inactive”.

Regarding `CC(C)c1cc(=O)oc2c3c4c(cc12)CCCN4CCC3`, the Potency result is “inactive”.

On to `Cc1cc2nc3c(=O)[nH]c(=O)[nH]c3nc2c([N+](=O)[O-])c1N`, for which the Potency entry was “inactive”.

For `CCc1cccc2cc3c(N)c(C(=O)Nc4ccc(S(=O)(=O)N5CCCC5)cc4)sc3nc12`, the Potency entry was “inactive”.

As for `CCSC1=NSC2=NC(=O)/C(=C\c3coc4ccccc4c3=O)C(=N)N12`, the Potency result is “inactive”.

As to `CC(C)CSC1=NSC2=NC(=O)/C(=C\c3coc4ccccc4c3=O)C(=N)N12`, the Potency result was “inactive”.

Take `CCN(CC)c1ccc2cc(S(=O)(=O)c3ccc(Cl)cc3)c(=O)oc2c1`: the Potency entry was “inactive”.

For `Cn1cc(/C=C2\SC(=S)N(NC(=O)c3cccc(Cl)c3)C2=O)c2ccccc21`, the Potency entry was “inactive”.

On to `CCN1CCc2c(sc(NC(=O)CSc3ccccc3)c2-c2nc3ccccc3s2)C1`, for which the Potency result was “inactive”.

On to `COc1ccc2c(C=Nc3c(C)n(C)n(-c4ccccc4)c3=O)c(O)n(Cc3ccco3)c(=O)c2c1`, for which the Potency result is “inactive”.

Take `CC(=O)Nc1ccc(N=Cc2c(O)c(C(=O)Nc3ccccc3)cc3ccccc23)cc1`: the Potency entry was “inactive”.

Consider `COc1ccc2nc3ccccc3nc2c1NC(=O)c1ccc(Cl)cc1Cl`, for which the Potency result was “inactive”.

For the compound `Cc1cc2nc3c(=O)n(C4CCCCC4)c(=O)[nH]c3nc2cc1N`, the Potency result was “inactive”.

For the compound `O=C(NCc1ccco1)c1cccc2c1C(=O)c1ccc(N3CCC(Cc4ccccc4)CC3)cc1S2(=O)=O`, the Potency entry was “inactive”.

On to `COc1ccc(OC)c(NC(=O)CCN2CC(C)CC(C)C2)c1` (centres undefined), for which the Potency entry was “inactive”.

On to `COc1ccc(N(C(=O)c2snc(C(N)=O)c2N)C(C(=O)NC2CCCC2)c2ccc3ncccc3c2)cc1` (centres undefined), for which the Potency entry was “inactive”.

For `CC(C)(C)OC(=O)NC(Cc1ccccc1)C(=O)N1CCC(C(=O)NCC(=O)Nc2ccc(F)cc2)CC1` (centres undefined), the Potency result is “inactive”.

The record behind these values is PubChem BioAssay AID651599 (National Center for Advancing Translational Sciences (NCATS), 2012).
